Active and inactive are the calls of the source. The calls were made as follows: active = hit-call score of the fitted dose curve at least 0.9, where 1 is the maximum; inactive = score below 0.9.
Columns and labels:
[1] = ATG_GRE_CIS: Attagene CIS-FACTORIAL HepG2 Assay for human Glucocorticoid Response Elements (GRE) (AID 2282947); conditions: HepG2 GRE cis-reporter, Attagene multiplex mRNA; actives raise or lower the signal
Outline: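 Fluorescence intensity of reporter-specific cDNA fragments, separated by capillary electrophoresis, provides the signal. Constructs carry cis-regulating promoters in transiently transfected HepG2 liver cells; 24 h incubation; fitting is bidirectional against DMSO.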

[2] = ATG_ISRE_CIS: Attagene CIS-FACTORIAL HepG2 Assay for human Interferon Regulatory Factor 1 (IRF1) binding to an Interferon-Stimulated Response Element (ISRE) (AID 2282948); conditions: HepG2 ISRE cis-reporter (Attagene), mRNA transcription readout; actives raise or lower the signal
Outline: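 Multiplexed mRNA reporter readout in human liver HepG2 cells: cis-element-driven reporters transfected, compound added for 24 h, transcripts amplified, fluorescently labelled and sized by capillary electrophoresis; curve fitting bidirectional against DMSO.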

[3] = ATG_M_32_CIS: Attagene CIS-FACTORIAL HepG2 Assay for M32 Transcription Factor (Internal Marker) (AID 2282949); conditions: HepG2 Attagene cis-factorial M32 reporter, mRNA; actives raise or lower the signal;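 also: background control marker of the multiplexed CIS panel rather than a real target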
Outline: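 HepG2 human liver cells transiently transfected with cis-promoter-driven multiple reporter transcription units, dosed 24 h. Reporter mRNA quantified by RT-PCR, FAM-labelled primer extension, HpaI digest and capillary electrophoresis; bidirectional fit versus DMSO baseline.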

[4] = ATG_M_06_CIS: Attagene CIS-FACTORIAL HepG2 Assay for M06 Transcription Factor (Internal Marker) (AID 2282950); conditions: HepG2 Attagene CIS-FACTORIAL M06 internal marker reporter; actives raise or lower the signal
Outline: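 Read-out is fluorescence of labelled reporter cDNA fragments resolved by capillary electrophoresis after RT-PCR. Cells: HepG2 carrying transfected cis-promoter reporter units, treated 24 h. Gain or loss of signal fitted relative to DMSO.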

[5] = molecular target: Hypoxia-inducible factor 1-alpha (Homo sapiens) (UniProt Q16665); assay: ATG_HIF1a_CIS: Attagene CIS-FACTORIAL HepG2 Assay for human Hypoxia Inducible Factor 1 (HIF1A) (AID 2282951); conditions: HepG2 Attagene cis-factorial HIF1a reporter transcription; actives raise or lower the signal
Chain of Hypoxia-inducible factor 1-alpha (Homo sapiens) (Q16665 whole entry, looked up): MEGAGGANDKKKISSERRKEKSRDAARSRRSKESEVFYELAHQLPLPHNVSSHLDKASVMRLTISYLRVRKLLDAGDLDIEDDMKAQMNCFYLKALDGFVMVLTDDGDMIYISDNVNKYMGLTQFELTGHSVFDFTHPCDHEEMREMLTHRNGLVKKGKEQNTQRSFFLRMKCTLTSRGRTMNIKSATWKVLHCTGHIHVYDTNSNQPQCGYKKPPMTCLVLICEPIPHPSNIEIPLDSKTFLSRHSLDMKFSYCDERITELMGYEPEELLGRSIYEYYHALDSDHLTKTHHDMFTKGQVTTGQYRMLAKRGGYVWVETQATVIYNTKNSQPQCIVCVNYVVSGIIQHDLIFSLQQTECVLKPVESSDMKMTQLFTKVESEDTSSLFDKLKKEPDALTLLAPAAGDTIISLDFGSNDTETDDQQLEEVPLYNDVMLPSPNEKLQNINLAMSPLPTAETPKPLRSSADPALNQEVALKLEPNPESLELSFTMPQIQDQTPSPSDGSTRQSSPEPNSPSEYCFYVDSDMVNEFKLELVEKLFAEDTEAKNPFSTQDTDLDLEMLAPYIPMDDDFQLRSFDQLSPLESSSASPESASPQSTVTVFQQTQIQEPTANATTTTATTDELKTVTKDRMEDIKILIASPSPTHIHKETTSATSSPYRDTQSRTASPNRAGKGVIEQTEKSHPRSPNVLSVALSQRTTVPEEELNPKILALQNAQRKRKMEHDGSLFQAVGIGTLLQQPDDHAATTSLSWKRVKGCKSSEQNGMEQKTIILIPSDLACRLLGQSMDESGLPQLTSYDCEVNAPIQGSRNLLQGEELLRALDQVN
Outline: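 HepG2, transient cis-reporter library, 24 h dosing. RNA → RT (oligo dT) → PCR → 6-FAM primer extension → HpaI → CE. Bidirectional curve fit vs DMSO.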

[6] = molecular target: Hepatocyte nuclear factor 6 (Homo sapiens) (UniProt Q9UBC0); assay: ATG_HNF6_CIS: Attagene CIS-FACTORIAL HepG2 Assay for human Hepatocyte Nuclear Factor 6 (HNF6) (AID 2282952); conditions: HepG2 Attagene cis-factorial HNF6 reporter transcription; actives raise or lower the signal
Chain of Hepatocyte nuclear factor 6 (Homo sapiens) (Q9UBC0 whole entry, looked up, the tested form may be a part): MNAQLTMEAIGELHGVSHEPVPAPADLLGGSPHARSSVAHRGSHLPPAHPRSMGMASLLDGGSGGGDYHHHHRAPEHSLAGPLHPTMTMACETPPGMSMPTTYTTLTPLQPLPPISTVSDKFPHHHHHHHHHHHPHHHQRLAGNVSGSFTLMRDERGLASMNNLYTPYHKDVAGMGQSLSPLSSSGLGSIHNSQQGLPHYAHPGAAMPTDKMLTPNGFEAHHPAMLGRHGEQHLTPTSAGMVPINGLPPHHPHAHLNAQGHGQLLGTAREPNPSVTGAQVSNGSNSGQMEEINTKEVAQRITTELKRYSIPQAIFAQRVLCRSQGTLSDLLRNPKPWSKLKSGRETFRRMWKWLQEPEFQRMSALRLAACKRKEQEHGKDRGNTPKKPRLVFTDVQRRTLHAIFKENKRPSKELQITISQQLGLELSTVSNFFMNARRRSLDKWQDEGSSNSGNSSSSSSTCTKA
Outline: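 Using cis-element reporters in HepG2 liver cells, the assay tracks endogenous factor-driven transcription 24 h post-dosing. Signal comes from 6-FAM-labelled, HpaI-digested RT-PCR fragments, with gain or loss scored against DMSO.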

[7] = molecular target: Heat shock factor protein 1 (Homo sapiens) (UniProt Q00613); assay: ATG_HSE_CIS: Attagene CIS-FACTORIAL HepG2 Assay for human Heat Shock Transcription Factor 1 (HSE) (AID 2282953); conditions: HepG2 HSE cis-reporter, Attagene RNA transcription; actives raise or lower the signal
Chain of Heat shock factor protein 1 (Homo sapiens) (Q00613 whole entry, looked up): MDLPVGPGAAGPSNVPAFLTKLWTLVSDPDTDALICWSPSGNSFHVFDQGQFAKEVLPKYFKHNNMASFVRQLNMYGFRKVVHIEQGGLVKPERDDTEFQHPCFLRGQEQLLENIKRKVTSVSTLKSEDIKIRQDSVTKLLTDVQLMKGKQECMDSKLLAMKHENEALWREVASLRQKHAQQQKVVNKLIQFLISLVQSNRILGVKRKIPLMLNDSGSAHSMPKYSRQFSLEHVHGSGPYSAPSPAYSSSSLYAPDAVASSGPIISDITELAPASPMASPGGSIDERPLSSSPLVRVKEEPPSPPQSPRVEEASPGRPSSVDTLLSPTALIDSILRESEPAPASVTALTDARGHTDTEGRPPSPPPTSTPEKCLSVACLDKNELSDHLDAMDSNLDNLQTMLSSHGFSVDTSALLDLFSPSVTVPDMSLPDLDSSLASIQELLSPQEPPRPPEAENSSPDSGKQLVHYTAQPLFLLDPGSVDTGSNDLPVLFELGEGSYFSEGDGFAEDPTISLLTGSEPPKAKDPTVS
Outline: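 HepG2, transient MRTU transfection, cis-promoter reporters (endogenous TF activity). 24 h compound. RNA → oligo(dT) RT → PCR → 6-FAM primer extension → HpaI cut → CE. Bidirectional fit vs DMSO.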

[8] = ATG_MRE_CIS: Attagene CIS-FACTORIAL HepG2 Assay for human Metal Responsive Element (MRE) (AID 2282954); conditions: HepG2 MRE cis-reporter transcription, Attagene multiplex; actives raise or lower the signal
Outline: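 Measured here is mRNA induction from an MRE cis-element reporter in HepG2 after 24 h, quantified by fluorescence of labelled RT-PCR products on capillary electrophoresis; gain- and loss-of-signal fits use DMSO as baseline.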

[9] = molecular target: Paired box protein Pax-6 (Homo sapiens) (UniProt P26367); assay: ATG_Pax6_CIS: Attagene CIS-FACTORIAL HepG2 Assay for human Paired Box 6 (PAX6) (AID 2282956); conditions: HepG2 CIS-FACTORIAL PAX6 reporter transcription, RNA readout; actives raise or lower the signal
Chain of Paired box protein Pax-6 (Homo sapiens) (P26367 whole entry, looked up): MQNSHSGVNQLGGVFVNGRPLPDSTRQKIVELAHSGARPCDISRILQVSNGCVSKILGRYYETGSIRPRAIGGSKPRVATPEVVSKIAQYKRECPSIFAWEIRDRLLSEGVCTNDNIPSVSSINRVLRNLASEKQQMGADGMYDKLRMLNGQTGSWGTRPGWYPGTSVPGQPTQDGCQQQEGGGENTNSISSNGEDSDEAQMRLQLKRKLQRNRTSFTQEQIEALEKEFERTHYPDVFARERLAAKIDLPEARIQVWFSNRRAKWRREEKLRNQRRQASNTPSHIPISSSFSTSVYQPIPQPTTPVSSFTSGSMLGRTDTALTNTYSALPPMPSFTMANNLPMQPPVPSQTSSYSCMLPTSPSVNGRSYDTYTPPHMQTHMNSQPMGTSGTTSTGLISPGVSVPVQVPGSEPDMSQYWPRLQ
Outline: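 Fluorescent RT-PCR products separated by capillary electrophoresis report PAX6-linked promoter mRNA in HepG2 cells 24 h post-dose. Curves fitted bidirectionally, DMSO as negative control.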

[10] = ATG_PXRE_CIS: Attagene CIS-FACTORIAL HepG2 Assay for human Pregnane X Receptor Element (PXRE) (AID 2282957); conditions: HepG2 Attagene CIS-FACTORIAL PXRE reporter, mRNA; actives raise or lower the signal
Outline: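 Using HepG2 transfected with multiple reporter transcription units, endogenous factor-driven transcription was scored as reporter mRNA after 24 h exposure.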

[11] = ATG_RORE_CIS: Attagene CIS-FACTORIAL HepG2 Assay for human RAR-related Orphan Receptor Element (RORE) (AID 2282959); conditions: HepG2 Attagene cis-factorial RORE reporter, mRNA; actives raise or lower the signal
Outline: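 Multiplexed reporter assay measuring mRNA induction from a cis promoter element in transiently transfected HepG2 cells after 24 h treatment. Detection via RT-PCR and capillary electrophoresis fluorescence; DMSO serves as baseline.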

[12] = molecular target: Transcription factor Sp1 (Homo sapiens) (UniProt P08047); assay: ATG_Sp1_CIS: Attagene CIS-FACTORIAL HepG2 Assay for human Specificity Protein 1 (Sp1) (AID 2282961); conditions: HepG2 Sp1 cis-reporter transcription, actives raise or lower the signal
Chain of Transcription factor Sp1 (Homo sapiens) (P08047 whole entry, looked up): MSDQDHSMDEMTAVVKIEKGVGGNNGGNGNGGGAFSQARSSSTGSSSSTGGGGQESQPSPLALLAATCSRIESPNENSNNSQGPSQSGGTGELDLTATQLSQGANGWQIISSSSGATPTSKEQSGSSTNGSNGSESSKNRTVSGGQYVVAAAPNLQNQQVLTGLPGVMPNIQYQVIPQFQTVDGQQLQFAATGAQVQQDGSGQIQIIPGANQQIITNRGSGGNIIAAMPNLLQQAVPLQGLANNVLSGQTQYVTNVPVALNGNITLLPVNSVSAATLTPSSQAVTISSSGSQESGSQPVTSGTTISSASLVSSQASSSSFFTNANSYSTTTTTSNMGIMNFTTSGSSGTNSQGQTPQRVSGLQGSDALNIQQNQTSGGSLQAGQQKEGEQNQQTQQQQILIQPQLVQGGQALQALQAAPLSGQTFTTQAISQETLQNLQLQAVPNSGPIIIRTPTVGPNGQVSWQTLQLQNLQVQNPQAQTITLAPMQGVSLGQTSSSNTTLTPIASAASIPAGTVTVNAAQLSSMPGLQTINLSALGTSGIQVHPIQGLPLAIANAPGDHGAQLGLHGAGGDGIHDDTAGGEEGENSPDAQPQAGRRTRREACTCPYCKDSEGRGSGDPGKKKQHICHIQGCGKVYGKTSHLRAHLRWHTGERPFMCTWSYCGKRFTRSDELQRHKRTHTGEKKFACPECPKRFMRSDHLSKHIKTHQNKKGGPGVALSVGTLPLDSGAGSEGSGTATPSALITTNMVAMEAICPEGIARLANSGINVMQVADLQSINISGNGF
Outline: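 Measures mRNA induction of an Sp1-linked reporter in HepG2 cells 24 h post-dosing. Multiplexed reporters read by RT-PCR and capillary electrophoresis; DMSO serves as negative control and baseline.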

[13] = ATG_SREBP_CIS: Attagene CIS-FACTORIAL HepG2 Assay for human Sterol Regulatory Element Binding (SREBP) (AID 2282962); conditions: HepG2 Attagene cis-factorial SREBP reporter, mRNA; actives raise or lower the signal
Outline: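 Endogenous factor activity is measured in HepG2 through multiplexed reporter units under cis-element control. Following a 24 h incubation, reporter transcripts are reverse-transcribed, PCR-amplified and sized by capillary electrophoresis; activity is fitted in both directions relative to DMSO.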

[14] = molecular target: Signal transducer and activator of transcription 3 (Homo sapiens) (UniProt P40763); assay: ATG_STAT3_CIS: Attagene CIS-FACTORIAL HepG2 Assay for human Signal Transducer and Activator of Transcription 3 (STAT3) (AID 2282963); conditions: HepG2, Attagene cis-factorial STAT3 reporter transcription; actives raise or lower the signal
Chain of Signal transducer and activator of transcription 3 (Homo sapiens) (P40763 whole entry, looked up, the tested form may be a part): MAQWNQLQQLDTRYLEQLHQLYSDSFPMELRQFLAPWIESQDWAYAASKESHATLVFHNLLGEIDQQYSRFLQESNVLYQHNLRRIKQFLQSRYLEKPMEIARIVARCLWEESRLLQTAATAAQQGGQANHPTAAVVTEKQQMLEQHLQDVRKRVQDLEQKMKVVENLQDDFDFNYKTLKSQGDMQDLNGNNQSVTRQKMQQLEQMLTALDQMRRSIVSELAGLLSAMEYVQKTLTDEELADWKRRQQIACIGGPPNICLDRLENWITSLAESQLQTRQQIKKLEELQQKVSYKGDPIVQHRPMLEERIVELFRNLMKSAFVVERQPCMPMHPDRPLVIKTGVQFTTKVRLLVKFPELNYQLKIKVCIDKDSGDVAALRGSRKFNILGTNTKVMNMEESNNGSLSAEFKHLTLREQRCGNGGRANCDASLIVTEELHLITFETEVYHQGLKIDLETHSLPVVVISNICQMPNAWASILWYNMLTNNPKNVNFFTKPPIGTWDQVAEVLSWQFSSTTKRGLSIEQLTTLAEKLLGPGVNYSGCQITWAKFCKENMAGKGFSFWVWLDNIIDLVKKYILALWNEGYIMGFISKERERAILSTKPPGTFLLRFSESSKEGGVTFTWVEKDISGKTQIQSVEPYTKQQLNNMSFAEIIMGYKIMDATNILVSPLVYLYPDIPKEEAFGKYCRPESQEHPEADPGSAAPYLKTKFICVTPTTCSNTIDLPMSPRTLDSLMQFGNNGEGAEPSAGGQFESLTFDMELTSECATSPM
Outline: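 Fluorescence intensity of 6-FAM-labelled reporter fragments, separated by capillary electrophoresis after RT-PCR, gave the signal. Cells were HepG2 transfected with cis-element reporter units and treated 24 h; fitting was bidirectional relative to DMSO.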

[15] = ATG_TA_CIS: Attagene CIS-FACTORIAL HepG2 Assay for human TA Basal Promoter (AID 2282964); conditions: HepG2 Attagene CIS-factorial TA basal promoter reporter; actives raise or lower the signal
Outline: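 Read-out: fluorescent reporter-transcript fragments resolved by capillary electrophoresis after RT-PCR and HpaI digestion. Source: HepG2 cells carrying transiently transfected multi-reporter cis constructs, treated 24 h. Endpoint fitted bidirectionally relative to DMSO.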

[16] = ATG_TCF_b_cat_CIS: Attagene CIS-FACTORIAL HepG2 Assay for human T-Cell-Factor with beta-catenin (TCF/b-cat) (AID 2282965); conditions: HepG2 TCF/beta-catenin cis-reporter transcription, actives raise or lower the signal
Outline: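 HepG2 cells transiently transfected with cis-promoter-driven multiplexed reporter units; reporter mRNA measured 24 h after dosing by RT-PCR, FAM labelling, HpaI digestion and capillary electrophoresis. Bidirectional fitting relative to DMSO baseline.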

[17] = ATG_PBREM_CIS: Attagene CIS-FACTORIAL HepG2 Assay for human Phenobarbital-responsive Enhancer Module (PBREM) (AID 2282955); conditions: HepG2 PBREM cis-reporter, Attagene multiplexed transcription; actives raise or lower the signal
Outline: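 HepG2, transient MRTU transfection, 24 h dosing; RNA → oligo(dT) RT → PCR → 6-FAM extension → HpaI → CE. Bidirectional fit vs DMSO.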

[18] = ATG_Sox_CIS: Attagene CIS-FACTORIAL HepG2 Assay for human SRY-box transcription factor (SOX) (AID 2282960); conditions: HepG2 Attagene cis-factorial SOX reporter, mRNA; actives raise or lower the signal
Outline: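 Cells were transfected with reporter constructs under cis-regulatory promoters, then exposed to chemicals for 24 h. Reporter transcripts were quantified by fluorescence after RT-PCR and capillary electrophoresis; activity was fitted in both directions against DMSO.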

[19] = ATG_PPRE_CIS: Attagene CIS-FACTORIAL HepG2 Assay for human Peroxisome Proliferator-activated Response Element (PPRE) (AID 2282958); conditions: HepG2 PPRE cis-element reporter, Attagene transcription factor profiling; actives raise or lower the signal
Outline: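 Transcript-level reporter induction in transfected HepG2 cells after 24 h chemical exposure, quantified by fluorescence from RT-PCR products separated by capillary electrophoresis.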

Measured: AC50

C=CC(=O)OCCOCCOCC
active: [9] 68.4 µM | [10] 27 µM
inactive: [1] | [2] | [3] | [4] | [5] | [6] | [7] | [8] | [11] | [12] | [13] | [14] | [15] | [16]

O=[N+]([O-])c1ccc(C=Cc2ccc([N+](=O)[O-])cc2S(=O)(=O)O)c(S(=O)(=O)O)c1
inactive: [1] | [2] | [3] | [4] | [5] | [6] | [7] | [17] | [9] | [10] | [11] | [18] | [12] | [13] | [14] | [15] | [16]

O=C1CCCCCCCCCCOCCCCO1
active: [5] 179 µM | [8] 180 µM | [10] 26.6 µM
inactive: [1] | [2] | [3] | [4] | [6] | [17] | [9] | [19] | [11] | [18] | [12] | [13] | [14] | [15]

CCC(C)(O)CCC=C(C)C (configuration not stated)
inactive: [1] | [2] | [3] | [4] | [5] | [6] | [7] | [8] | [9] | [10] | [19] | [18] | [12] | [13] | [14] | [15] | [16]

CC1CC(OC(=O)c2ccccc2O)CC(C)(C)C1 (configuration not stated)
inactive: [1] | [2] | [4] | [6] | [7] | [8] | [17] | [9] | [19] | [11] | [18] | [12] | [13] | [14] | [15] | [16]
active: [10] 25.8 µM

CSc1nc(NC2CC2)nc(NC(C)(C)C)n1
inactive: [2] | [3] | [4] | [5] | [6] | [7] | [17] | [9] | [11] | [12] | [13] | [14] | [15]
active: [8] 65.7 µM | [10] 0.911 µM | [19] 100 µM | [16] 51.7 µM

CC1=CCC(O)(C(C)C)CC1 (configuration not stated)
inactive: [1] | [2] | [3] | [4] | [6] | [7] | [8] | [17] | [9] | [19] | [11] | [18] | [12] | [13] | [14] | [15]
active: [10] 39.1 µM

CC(C)C[C@H]1C(=O)N2CCC[C@H]2[C@]2(O)O[C@](NC(=O)[C@@H]3C=C4c5cccc6[nH]c(Br)c(c56)C[C@H]4N(C)C3)(C(C)C)C(=O)N12
active: [2] 3.76 µM | [17] 744 nM | [9] 4.02 µM | [10] 0.302 µM | [11] 1.9 µM | [12] 2.91 µM | [15] 3.09 µM | [16] 4.37 µM
inactive: [1] | [3] | [4] | [6] | [7] | [18] | [13] | [14]

Cc1ccc(C=O)s1
inactive: [2] | [3] | [4] | [5] | [6] | [7] | [8] | [17] | [9] | [19] | [11] | [18] | [12] | [13] | [14] | [15] | [16]
active: [10] 35.7 µM

CO[Si](CCCn1c(=O)n(CCC[Si](OC)(OC)OC)c(=O)n(CCC[Si](OC)(OC)OC)c1=O)(OC)OC
inactive: [2] | [3] | [4] | [5] | [6] | [7] | [8] | [17] | [9] | [19] | [11] | [18] | [12] | [13] | [14] | [15] | [16]
active: [10] 28.6 µM

C/C=C(\C)C(=O)OCc1ccccc1
inactive: [1] | [2] | [4] | [5] | [6] | [7] | [8] | [9] | [10] | [11] | [18] | [12] | [13] | [14] | [15]

COC(=O)OC
inactive: [1] | [2] | [4] | [5] | [6] | [7] | [8] | [17] | [9] | [10] | [19] | [11] | [18] | [12] | [13] | [14] | [15] | [16]

O=C1CCc2ccccc2O1
inactive: [1] | [2] | [3] | [4] | [5] | [7] | [8] | [9] | [10] | [19] | [12] | [13] | [14] | [16]

— PubChem BioAssay (EPA / NIEHS)
